Compound activity as filed in PubChem BioAssay.
A selection: hits, their analogues and other compounds. The true share with any hit is near 32%.
CYP2C19 inh: blocks human cytochrome P450 2C19; CYP2C19 Supersomes, luciferin-H EGE luminescence, 30 min; inhibition, % at 5 µM; actives 21% (n = 96,000); AID 778;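 active = CYP2C19 inhibition above a set limit at 5 µM in the primary screen, cut at about 50% in these data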
Target sequence (P33261 whole entry, looked up): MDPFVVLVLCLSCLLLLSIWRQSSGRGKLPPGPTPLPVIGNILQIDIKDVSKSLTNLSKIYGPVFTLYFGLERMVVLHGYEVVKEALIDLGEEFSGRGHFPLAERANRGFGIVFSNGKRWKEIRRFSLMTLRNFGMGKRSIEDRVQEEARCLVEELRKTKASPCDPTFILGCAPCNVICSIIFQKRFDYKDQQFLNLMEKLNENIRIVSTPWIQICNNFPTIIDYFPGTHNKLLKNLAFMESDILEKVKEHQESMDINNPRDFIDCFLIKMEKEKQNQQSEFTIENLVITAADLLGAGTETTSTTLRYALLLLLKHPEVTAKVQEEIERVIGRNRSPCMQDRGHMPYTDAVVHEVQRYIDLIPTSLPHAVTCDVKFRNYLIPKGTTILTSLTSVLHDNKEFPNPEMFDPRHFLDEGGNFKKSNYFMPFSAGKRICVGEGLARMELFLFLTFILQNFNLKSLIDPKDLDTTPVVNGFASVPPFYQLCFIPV
CYP2C19 act: activators of human cytochrome P450 2C19; 96,000 tested, under 10 active; recombinant CYP2C19, luciferin-H EGE luminescence; stronger effect = higher value; 0 = fully inhibited enzyme, 1 = untreated enzyme; P33261; activation factor at 5 µM;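 active = activation factor of at least 2 at 5 µM in the primary screen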
CYP2C9 activ: increases human cytochrome P450 2C9 activity; recombinant CYP2C9, luciferin-H conversion, luminescence; stronger effect = higher value; factor 1 = untreated enzyme, 0 = blocked; activation factor at 5 µM; actives 1.4% (n = 96,000); AID 1024;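 active = activation factor of 2 or more for CYP2C9 at a 5 µM dose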
CYP2C9 inh: blocks human cytochrome P450 2C9; CYP2C9 Supersomes, luciferin-H conversion, luminescence; P11712; inhibition, % at 5 µM; actives 20% (n = 96,000);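 active = blocking of liver enzyme CYP2C9 beyond about 50% at 5 µM, limit read from the data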
PostGolgi yeast: growth inhibition of a yeast mutant, post-Golgi transport screen; post-Golgi transport phenotypic cell assay; inhibition, % at 10 µM; actives 0.9% (n = 98,000); AID 739;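 also: yeast cells grown in 1536-well plates; yeast grown about 18 h at 30C before absorbance read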
PostGolgi ctrl: yeast control strain growth, post-Golgi counter-screen | actives 5% (n = 98,000) | efflux-deficient yeast background strain, growth absorbance A615, 16 h | inhibition, % at 10 µM
Hits are given with their value; – = inactive; · = no result shown. Rule as the data show it, unless noted: active = inhibition above about 30%; inactive = the rest.

SMILES	CYP2C19 inh	CYP2C19 act	CYP2C9 activ	CYP2C9 inh	PostGolgi yeast	PostGolgi ctrl
COc1ccc(Cl)cc1S(=O)(=O)NCc1cccnc1	–	–	–	–	–	–
O=C(Oc1cccc(N2C(=O)CCC2=O)c1)C1CC(=O)N(c2ccc(Br)cc2)C1 (centres undefined)	–	–	–	–	–	–
O=[n+]1cc(-c2cccc3ccccc23)n([O-])c2c1CCC2	–	–	–	–	–	–
COc1cc(NC(=O)CSc2ncccc2C(=O)OC(C)C)cc(OC)c1	70	–	–	51	–	–
O=C(CCC(=O)OCC(=O)c1cccc([N+](=O)[O-])c1)Nc1cccc(Cl)c1Cl	–	–	–	–	–	–
Cc1ccc(CCNC(=O)c2ccc(CS(=O)(=O)Cc3ccccc3F)o2)cc1	75	–	–	98	–	–
COc1cc(Cl)c(C)cc1NC(=O)COc1ccccc1[N+](=O)[O-]	–	–	–	–	–	–
CCOC(=O)C1=C(N)N(c2ccc(N3CCCCC3)cc2)C(=O)C1	–	–	–	–	–	–
COc1ccccc1-n1nnnc1SCc1cc2c(cc1Br)OCO2	–	–	–	55	–	–
NC(=O)c1c(NC(=O)c2ccco2)sc2c1CCC2	–	–	–	–	–	–
Cc1ccc(C(c2ccc(C)o2)c2cccc([N+](=O)[O-])c2O)o1	–	–	–	–	–	–
CN(C)c1ccc(P(=O)(OCc2ccccc2)C(O)c2ccncc2)cc1 (centres undefined)	66	–	–	63	–	–
Cc1ccc([N+](=O)[O-])cc1NC(=O)CCCOc1ccccc1	–	–	2.3	–	–	–
CN(C(=O)CSc1nnc(Nc2ccccc2)s1)c1c(N)n(Cc2ccccc2)c(=O)[nH]c1=O	–	–	–	64.1	–	–
COc1ccc(S(=O)(=O)N2CCN(C(=O)COc3ccc4c(C)cc(=O)oc4c3)CC2)cc1	–	–	–	–	–	30
CC(=O)c1ccc(NC(=O)c2cc(CC(C)C)on2)cc1	–	–	–	–	–	–
O=C(OCn1nnc2ccccc2c1=O)c1ccc2ccccc2n1	–	–	–	–	–	–
COc1ccc(NC(=O)c2cccc(S(=O)(=O)N3CCOCC3)c2)cn1	–	–	–	–	–	–
O=C(CSCc1ccccc1)N1CCN(C(=O)c2ccco2)CC1	·	·	·	·	–	–
CCOc1ccccc1NC(=O)CSc1nnc2c(CC)c(C)nc(N)n12	–	–	–	–	–	–
Cc1cc(C)cc(NC(=S)NC(=O)CCN2C(=O)c3ccccc3C2=O)c1	–	–	–	–	87.5	91.6
O=C1c2cccnc2C(=O)N1Cc1ccc(F)cc1	–	–	–	–	–	–
Cc1ccc2nc(SC(C)C(=O)N3CCCC3)[nH]c2c1 (centres undefined)	·	·	·	·	–	–
Cn1c(CN2CCCC2)nc2cc(NS(=O)(=O)c3ccccc3)ccc21	–	–	–	–	–	–
O=C1CC(N2CCN(C3CC(=O)N(CCc4ccccc4)C3=O)CC2)C(=O)N1CCc1ccccc1 (centres undefined)	–	–	–	–	–	46.7
SMILES	CYP2C19 inh	CYP2C19 act	CYP2C9 activ	CYP2C9 inh	PostGolgi yeast	PostGolgi ctrl
O=C(c1ccc(=O)n(Cc2ccc(Cl)c(Cl)c2)c1)N1CCOCC1	–	–	–	–	–	–
CC(CC(=O)Nc1ccncc1)c1ccccc1 (centres undefined)	98.0	–	–	95.6	–	–
Cc1nn(-c2ccccc2)c(C)c1/C=N/O	–	–	–	–	–	–
COc1cccc(C2C(C#N)=C(N)OC3=C2C(=O)CC(c2ccco2)C3)c1OCc1ccc(F)cc1 (centres undefined)	80	–	–	89	–	–
Cc1ccc(NC(=O)c2ccc3ccccc3n2)nc1	–	–	–	–	–	34
Cc1ccc(-n2cc(C(=O)c3ccccc3O)cn2)cc1	60.7	–	–	–	–	–
CCCNC(=O)C1=C(C)C(=O)OC12CCC(C)CC2 (centres undefined)	52.5	–	–	–	–	–
Cc1cc(C(=O)COC(=O)C2=COCCO2)c(C)n1-c1ccc2c(c1)OCO2	92	–	–	85	–	–
O=[N+]([O-])c1ccc2c(c1)C(N1CCOCC1)/C(=C/COc1ccc(F)cc1)O2 (centres undefined)	84.1	–	–	54.0	–	–
CCc1ccc(-c2cc(C(=O)NN3CCOCC3)c3ccccc3n2)cc1	–	–	–	53.8	–	–
Clc1cccc(-c2nc(-c3ccccn3)no2)c1	51	–	–	–	–	–
CN(C)/C=N/c1c(C#N)nnn1Cc1ccccc1	67	–	–	–	–	–
Cn1c(=O)[nH]c(=O)c2c1nc(N1CCCCC1)n2CCCSc1nc2ccccc2s1	·	·	·	·	–	–
CC1=C(C(=O)N2CCc3ccccc32)C2(CCC(C)CC2)OC1=O (centres undefined)	–	–	–	–	–	–
O=C(COc1ncnc2ccccc12)N1CCN(C(=O)c2ccco2)CC1	–	–	–	–	–	–
Cc1onc(COc2ccccc2O)c1Br	73	–	–	–	–	–
CN(C)CCCN1C(=O)c2oc3ccc(F)cc3c(=O)c2C1c1cccnc1 (centres undefined)	–	–	–	–	–	–
Cc1noc(C)c1S(=O)(=O)N1CCC(C(=O)NC2CCCc3ccccc32)CC1 (centres undefined)	–	–	–	–	–	–
CCOC(=O)c1nn(-c2c(C)n(C)n(-c3ccccc3)c2=O)cc1O	–	–	–	–	–	–
CCOC(=O)C1CCN(c2nc3cc(OC)ccc3cc2C#N)CC1	96	–	–	96	–	–
COc1ccc(Cn2c(SCc3ccc(C)cc3)nc3cc(OC)c(OC)cc3c2=N)cc1Cl	–	–	–	69.0	32.5	67.5
Cc1ccc(CN(C(=O)c2ccco2)C(C(=O)NC2CCCC2)c2ccc(N3CCOCC3)cc2)cc1 (centres undefined)	·	·	·	·	–	–
CNc1nn(-c2cccc(Cl)c2)nc1N	–	–	–	–	–	–
CC1=C(C(N)=O)C(c2ccc(Cl)cc2Cl)n2ncnc2N1 (centres undefined)	51	–	–	–	–	–
CC(=O)Nc1ccc(NC(=O)CNS(=O)(=O)c2ccc(C)cc2)cc1	–	–	–	–	–	–
COc1cccc(CNC(=O)C(CCSC)NS(=O)(=O)c2ccc3c(c2)oc(=O)n3C)c1 (centres undefined)	–	–	–	–	–	–
COc1cc2nc(SCc3ccc(Cl)cc3Cl)n(Cc3cccs3)c(=N)c2cc1OC	–	–	–	73.8	–	–
CC(=Nc1ccccc1)C1=C(O)CSC1=O	–	–	–	–	–	–
CCOC(=O)N1CCC2(CC1)C(C#N)=C(N)Oc1n[nH]c(C)c12	50	–	–	–	–	–
